# High-throughput results as filed in PubChem.
# EBNA-1 inh: blocks EBNA-1 binding to DNA; EBNA-1 DNA binding, fluorescence polarization; inhibition, % at 14.8 µM; 300,000 compounds, 0.34% hits; in the data active = inhibition above about 28%
# LANA-H2A inh: blocks KSHV LANA binding to histone H2A/H2B. Q9QR71. cell-free LANA-H2A/H2B peptide, fluorescence polarization. inhibition, % (concentration not given with the values). 320,000 compounds, 0.6% hits; in the data active = inhibition mostly above about 10%, no sharp cut-off; inactive = mostly below about 6.7%
# LYPLA1 inh: counter-screen for PME1 inhibitors: inhibitors of human LYPLA1. 320,000 compounds, 0.16% hits. O75608. recombinant LYPLA1, FP-Rh probe fluorescence polarization. AID 2174. inhibition, % at 5.9 µM;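 active = inhibition above the mean of all tested compounds plus 3 SD, set per campaign, cut at about 14% in these data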;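 also: inhibitors block serine hydrolase probe labeling of LYPLA1 so polarization falls; 0% = enzyme with DMSO and 100% = wells lacking LYPLA1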
# Target sequence (O75608 whole entry, looked up): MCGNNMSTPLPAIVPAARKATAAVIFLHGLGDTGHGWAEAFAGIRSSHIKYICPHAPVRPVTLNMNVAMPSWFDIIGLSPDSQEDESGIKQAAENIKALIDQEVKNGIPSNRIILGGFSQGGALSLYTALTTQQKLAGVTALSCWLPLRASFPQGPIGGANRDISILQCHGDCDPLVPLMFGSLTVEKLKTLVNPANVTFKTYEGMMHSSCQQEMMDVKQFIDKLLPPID
# LYPLA2 counter: blocks human lysophospholipase 2, a PME1 counter-screen | recombinant LYPLA2, FP-Rh probe fluorescence polarization | inhibition, % at 5.9 µM | 320,000 compounds, 0.38% hits | O95372 | AID 2177;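 active = inhibition above the screen-wide mean plus 3 SD, limit set per campaign, cut at about 26% in these data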;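 also: 0% = LYPLA2 with DMSO and 100% = wells lacking LYPLA2 enzyme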
# ZTA counter: counter-screen for EBNA-1 inhibitors: inhibitors of Epstein-Barr virus ZTA; 320,000 compounds, 0.15% hits; P03206; AID 2234; ZTA-DNA binding, fluorescence polarization; inhibition, % at 11 µM; in the data active = inhibition above about 33%
# Target sequence (P03206 whole entry, looked up): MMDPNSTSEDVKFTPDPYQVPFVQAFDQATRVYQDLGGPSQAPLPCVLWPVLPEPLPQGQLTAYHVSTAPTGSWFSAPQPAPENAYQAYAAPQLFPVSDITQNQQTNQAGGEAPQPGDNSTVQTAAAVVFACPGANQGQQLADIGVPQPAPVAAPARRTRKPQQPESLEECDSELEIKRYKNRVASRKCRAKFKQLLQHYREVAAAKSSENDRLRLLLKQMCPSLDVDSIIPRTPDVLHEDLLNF
# * marks the source's active call; other numbers are inactive results; · = not tested or not shown; + = active, no number. Rows were chosen to be rich in hits. Some 1.4% of all compounds tested hit in one or more screens of this group.
SMILES,EBNA-1 inh,LANA-H2A inh,LYPLA1 inh,LYPLA2 counter,ZTA counter
COc1cc(/C=C/c2nc3ccccc3c(=O)n2-c2ccc(O)cc2)ccc1O,10,3,-8,-1,9
O=P(O)(O)C12CC3CC(CC(C3)C1)C2,1,-2,1,-2,5
COc1ccc(CCn2c(O)c(C=Nc3ccc(F)cc3)c(=O)[nH]c2=O)cc1OC,-2,15*,-1,-1,-15
CN1CCN(c2ccc([N+](=O)[O-])c3no[n+]([O-])c23)CC1,-7,38*,-16,-29,3
O=C(Cn1cc(C=C2C(=O)NC(=O)NC2=O)c2ccccc21)NCC1CCCO1 (stereo unspecified),1,18*,-5,-6,12
CN(C)N=O,·,49*,1,3,-19
Cn1cc(C(=O)OCC(=O)Nc2ccccc2)c2ccccc21,·,90*,-3,2,-2
O=C(C(Cc1ccccc1)NS(=O)(=O)c1cccc2nsnc12)N1CCC2(CC1)OCCO2 (stereo unspecified),12,1,3,4,11
CC1(O)CCN2C(=O)CCc3cccc1c32 (stereo unspecified),·,12*,3,0,-1
COc1ccc(OCC(=O)N2CCN(Cc3nc4cc([N+](=O)[O-])ccc4n3C)CC2)cc1,2,-1,2,3,8
Cc1cccc(N2C(=O)NC(=O)/C(=C/c3ccc([N+](=O)[O-])o3)C2=O)c1,18,2,-10,-21,37*
CC[n+]1c(SC)ccc2cc(OC)ccc21,-1,-1,-1,1,3
O=c1c2ccccc2nc(/C=C/c2ccccn2)n1-c1ccccc1,118*,-2,-4,2,151*
Cn1cc(C(=O)OCC(=O)NC2(C#N)CCCC2)c2ccccc21,·,1,0,2,-4
Fc1ccc(Cn2nnnc2CN2CCC(n3nnc4cc(C(F)(F)F)ccc43)CC2)cc1,-9,-2,2,20,10
C[N+](C)(C)CCc1ccc(O)cc1,-8,11*,1,4,-18
CCN1C(=O)NC(=O)/C(=C\c2cn(CC(=O)N3CCCCC3C)c3ccccc23)C1=O (stereo unspecified),2,33*,-2,2,20
COC(=O)C1=C(c2cccc(C#N)c2)C[C@@H]2CC[C@H]1N2C(=O)NCCOc1ccccc1Cl,·,-2,0,-3,3
COc1cccc(CNC(=O)CCC(=O)N2C[C@H]3C[C@H](C2)c2cccc(=O)n2C3)c1OC,13,1,0,7,-6
CC(C)(C)c1ccc(C(=O)C2CCCN(C3CCC3)C2)cc1 (stereo unspecified),5,-5,1,0,-5
OCCNc1c2c(nc3ccccc13)CCCC2,-9,-2,-2,4,18
O=C1NC(=S)N(c2ccc(F)cc2)C(=O)/C1=C/c1ccco1,78*,-1,-11,7,25
Cc1sc(-n2c(C)cc(C=C3C(=O)NC(=O)NC3=O)c2C)c(C#N)c1C,9,17*,-2,-3,4
CN(C)c1ccc(C2C3C=CC(C3)C2(C#N)C(=O)O)c(Br)c1 (stereo unspecified),1,-6,-1,1,2
CN(C)CCN(CC1CCCN(Cc2ccccc2F)C1)C(=O)Cc1c(F)cccc1F (stereo unspecified),-3,2,3,3,3
SMILES,EBNA-1 inh,LANA-H2A inh,LYPLA1 inh,LYPLA2 counter,ZTA counter
Cc1cc(C(=O)OCC(=O)Nc2cccc(F)c2)c(C)n1C1CC1,·,+,-4,-2,-5
COC(=O)C1C2c3ccccc3C(c3ccccc32)C1C(=O)OC (stereo unspecified),-8,5,0,-2,-7
CCCCCCCCc1ccc(O)cc1,·,·,2,-3,-16
O=C(C1CCCN(S(=O)(=O)c2cccc3nsnc23)C1)N1CCC2(CC1)OCCO2 (stereo unspecified),-6,45*,-2,-5,-3
COC(=O)CCCNC(=O)CN1CC(c2ccccc2)CC1=O (stereo unspecified),-3,-3,1,0,-8
CC1CCCCC1NC1CCN(C)CC1 (stereo unspecified),-1,7,-4,-1,-2
CCCC(=O)OCC[N+](C)(C)C,12,20*,0,-1,5
CN1/C(=C\C=C\C2=[N+](C)c3ccc4ccccc4c3C2(C)C)C(C)(C)c2ccccc21,101*,-38,-121,-329,+
CC/C(=N\N1CCCCCC1)c1c(O)n(-c2ccc(C)cc2)c(=O)[nH]c1=O,-4,-1,3,5,-26
O=c1c2ccccc2nc(/C=C/c2ccc3c(c2)OCO3)n1-c1ccccc1,9,11*,0,-2,1
CCn1nc(-c2ccccc2)nc2c(=O)n(C)c(=O)nc1-2,-2,13,89*,96*,74*
O=C1NCCN2CCCC12 (stereo unspecified),-3,2,1,30*,-5
CCOc1cc2c(cc1OCC)-n1cccc1C(c1c(O)cccc1OC)NC2 (stereo unspecified),4,4,1,3,-10
N#CC12CNCC1CN=N2 (stereo unspecified),-1,18*,-2,3,-2
CC(C)(O)C(=O)Nc1ccc([N+](=O)[O-])c(C(F)(F)F)c1,·,20*,3,1,-9
O=C(CCNC(=O)N1C[C@H]2C[C@@H](C1)c1cccc(=O)n1C2)Nc1ccc(F)cc1,-3,1,2,2,-8
N=Cc1c(O)n(-c2ccc(C34CC5CC(CC(C5)C3)C4)cc2)c(=O)[nH]c1=O,29*,-2,-6,-6,21
O=C1NC(=O)N(Cc2ccccc2)C(=O)/C1=C\C=C\c1ccco1,3,2,-7,-4,5
O=C(CCc1ccccc1)N1C[C@H]2C[C@@H](C1)c1cccc(=O)n1C2,3,7,1,10,-3
CN1CC=C(/C=C/c2ccc(-c3ccccc3)cc2)CC1,-27,-2,0,-4,-21
O=C1NC(=S)NC(=O)C1C1CCCCC1,-2,15*,0,-1,-7
CC(C)CC12CN3CCN(CC(C3)C1O)C2 (stereo unspecified),8,0.7*,3,0,3
CC(=O)N(C1=NCCCS1)c1ccccc1Cl,1,-3,-2,1,5
COc1ccc(CC2C(=O)N(c3ccccc3)C(=O)N(c3ccccc3)C2=O)c(OC)c1,-6,13*,-2,-1,7
CCOC(=O)C1(c2ccccc2)CCN(CCC(C#N)(c2ccccc2)c2ccccc2)CC1,-2,-3,-3,1,7
COc1ccc(NC(=O)C2C3CCC(O3)C2C(=O)O)c(OC)c1 (stereo unspecified),-5,-6,0,-3,11
c1ccc(-c2[nH]c[n+](CC3CO3)c2-c2ccccc2)cc1 (stereo unspecified),11,1,-10,4,40*
